Source: PubChem BioAssay AID1159580 (chemical genetic matrix, 2015)
The whole screen tested about 5,500 compounds, of which about 2,000 (36%) were called active. Inconclusive results (about 18%) are left out. Cut-off read from the data, not from the text of the source: active = normalized growth mostly below about 0.91 (no sharp cut-off); inconclusive = no clear call, values can overlap the other calls; inactive = mostly above about 0.92. Some of the results follow.

Test: chemical genetic growth profiling, strain panel (AID 1159580);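 note: tested at 20 µM; growth read once vehicle control cultures reached saturation at 30 °C; 1 = growth at the plate median or of vehicle wells; lower values mean less growth of the strain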
Conditions: S. cerevisiae deletion strains, growth OD

Measured: normalized growth

CC(=O)O[C@H]1CC2CCC3C(CC[C@@]4(C)C3C[C@H]([N+]3(C)CCCCC3)[C@@H]4OC(C)=O)[C@@]2(C)C[C@@H]1N1CCCCC1 (stereo not given in full)
inactive: locus YAL021C, strain ccr4, active compounds read low 1.02 | locus YAL026C, strain drs2, active compounds read low 1.03 | locus YAL030W, strain snc1, active compounds read low 1.03 | locus YBL061C, strain skt5, active compounds read low 1.02 | locus YBR009C, strain hhf1, active compounds read low 1.03 | locus YBR023C, strain chs3, active compounds read low 1.02 | locus YBR171W, strain sec66, active compounds read low 1.04 | locus YBR231C, strain swc5, active compounds read low 1.03 | locus YBR279W, strain paf1, active compounds read low 1.03 | locus YCL011C, strain gbp2, active compounds read low 1.03 | locus YCL016C, strain dcc1, active compounds read low 1.02 | locus YCL061C, strain MRC1, active compounds read low 1.02 | locus YCL069W, strain vba3, active compounds read low 1.02 | locus YCR088W, strain abp1, active compounds read low 1.02 | locus YDL005C, strain med2, active compounds read low 1.03 | locus YDL040C, strain nat1, active compounds read low 1.01 | locus YDR001C, strain nth1, active compounds read low 1.02 | locus YDR069C, strain doa4, active compounds read low 1.02 | locus YDR137W, strain rgp1, active compounds read low 1.07 | locus YDR159W, strain sac3, active compounds read low 1.03 | locus YDR195W, strain ref2 1.03 | locus YDR297W, strain sur2, active compounds read low 1.02 | locus YDR334W, strain swr1, active compounds read low 1.02 | locus YDR335W, strain msn5, active compounds read low 1.02 | locus YDR392W, strain spt3, active compounds read low 0.868 | locus YEL003W, strain gim4, active compounds read low 1.02 | locus YEL037C, strain rad23, active compounds read low 1.02 | locus YEL061C, strain CIN8 (second series), active compounds read low 1.03 | locus YER015W, strain faa2, active compounds read low 1.02 | locus YER016W, strain bim1, active compounds read low 1.02 | locus YER111C, strain swi4, active compounds read low 1.01 | locus YER155C, strain BEM2 (second series), active compounds read low 1.03 | locus YFR010W, strain ubp6, active compounds read low 1.01 | locus YGL167C, strain pmr1, active compounds read low 1.04 | locus YGL173C, strain kem1, active compounds read low 1.03 | locus YGL227W, strain vid30, active compounds read low 1.02 | locus YGL240W, strain doc1, active compounds read low 1.04 | locus YGL253W, strain hxk2, active compounds read low 1.01 | locus YHR013C, strain ard1, active compounds read low 1.01 | locus YHR027C, strain rpn1, active compounds read low 1.02 | locus YHR030C, strain SLT2, active compounds read low 1.05 | locus YHR079C, strain IRE1, active compounds read low 1.03 | locus YHR142W, strain chs7, active compounds read low 1.02 | locus YJL092W, strain hpr5, active compounds read low 1.01 | locus YJL095W, strain BCK1 (second series), active compounds read low 1.02 | locus YJL095W, strain BCK1, active compounds read low 0.993 | locus YJL115W, strain asf1, active compounds read low 1.02 | locus YJL129C, strain trk1, active compounds read low 1.03 | locus YJL154C, strain vps35, active compounds read low 1.02 | locus YJL164C, strain tpk1, active compounds read low 1 | locus YJL166W, strain qcr8, active compounds read low 1.03 | locus YJL187C, strain SWE1, active compounds read low 1.03 | locus YJR066W, strain TOR1, active compounds read low 0.979 | locus YKL160W, strain elf1, active compounds read low 1.03 | locus YKR026C, strain gcn3, active compounds read low 0.998 | locus YKR091W, strain srl3, active compounds read low 1.03 | locus YLL001W, strain dnm1, active compounds read low 1.01 | locus YLL026W, active compounds read low 1.02 | locus YLL041C, strain sdh2, active compounds read low 1.02 | locus YLR027C, strain aat2, active compounds read low 1.02 | locus YLR113W, strain HOG1, active compounds read low 0.99 | locus YLR221C, strain rsa3, active compounds read low 1.01 | locus YLR258W, strain gsy2, active compounds read low 1.02 | locus YLR262C, strain YPT6 (second series), active compounds read low 1.04 | locus YLR320W, strain mms22, active compounds read low 1.02 | locus YLR342W, strain FKS1, active compounds read low 1.02 | locus YLR357W, strain rsc2, active compounds read low 1.04 | locus YLR370C, strain arc18, active compounds read low 1.02 | locus YLR384C, strain iki3, active compounds read low 1.03 | locus YML120C, strain ndi1, active compounds read low 1.02 | locus YMR058W, strain fet3, active compounds read low 1.03 | locus YMR125W, strain sto1, active compounds read low 1.05 | locus YMR129W, active compounds read low 1.02 | locus YMR205C, strain PFK2, active compounds read low 1.05 | locus YMR231W, strain pep5, active compounds read low 1.02 | locus YNL071W, strain lat1, active compounds read low 1.01 | locus YNL183C, strain NPR1, active compounds read low 0.965 | locus YNL209W, strain ssb2, active compounds read low 1.02 | locus YNL248C, strain rpa49, active compounds read low 1.01 | locus YNL322C, strain KRE1 (second series), active compounds read low 1.02 | locus YNR049C, strain mso1, active compounds read low 1.01 | locus YOR001W, strain rrp6, active compounds read low 1.02 | locus YOR070C, strain gyp1, active compounds read low 1.01 | locus YOR080W, strain dia2, active compounds read low 1.04 | locus YOR083W, strain WHI5, active compounds read low 1.02 | locus YOR106W, strain vam3, active compounds read low 1.02 | locus YOR231W, strain MKK1, active compounds read low 1.04 | locus YOR265W, strain rbl2, active compounds read low 1.02 | locus YOR270C, strain vph1, active compounds read low 1.04 | locus YOR290C, strain snf2, active compounds read low 1.03 | locus YPL051W, strain arl3, active compounds read low 1.01 | locus YPL078C, strain atp4, active compounds read low 1.02 | locus YPL106C, strain sse1, active compounds read low 1.02 | locus YPL240C, strain hsp82, active compounds read low 1.01 | locus YPL256C, strain CLN2, active compounds read low 1.04
